In the library only some 11% were active in any assay of this set; here they are far more common.
ALDH1A1 inh = ALDH1A1 (human) enzyme inhibition; hit rate 7.3% among 220,000; Purified ALDH1A1, NADH fluorescence, propionaldehyde substrate; AID 1030; P00352; Potency, µM (series often up to 75.3 µM), actives largely listed as inhibitors; active means well fitted inhibition curve with a large enough effect, not every such curve was filed as active; inconclusive means small, poorly fitted or top-dose-only effect, or another doubt; inactive means no such curve, though single readings can be large or run the other way
Target sequence (P00352 whole entry, looked up): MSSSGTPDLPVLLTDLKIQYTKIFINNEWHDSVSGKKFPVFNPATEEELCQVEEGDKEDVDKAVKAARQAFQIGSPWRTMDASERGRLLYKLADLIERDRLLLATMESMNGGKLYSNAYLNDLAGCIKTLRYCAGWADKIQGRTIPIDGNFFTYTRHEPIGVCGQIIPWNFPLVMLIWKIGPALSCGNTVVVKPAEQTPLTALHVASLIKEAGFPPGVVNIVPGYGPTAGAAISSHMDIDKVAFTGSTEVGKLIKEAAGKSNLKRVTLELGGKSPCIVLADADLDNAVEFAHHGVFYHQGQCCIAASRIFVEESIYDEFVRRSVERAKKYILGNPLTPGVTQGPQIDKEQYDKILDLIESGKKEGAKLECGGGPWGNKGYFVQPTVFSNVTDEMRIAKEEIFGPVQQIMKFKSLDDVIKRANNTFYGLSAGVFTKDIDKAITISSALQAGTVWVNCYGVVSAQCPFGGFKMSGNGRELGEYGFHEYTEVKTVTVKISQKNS
12-hLO inh = inhibitors of human 12-lipoxygenase (ALOX12) | P18054 | purified 12-hLO, xylenol orange hydroperoxide absorbance | hit rate 0.12% among 150,000 | Potency, µM (doses to about 57.1 µM), usual class: inhibitors; further: nearly all actives have a fitted effect of over 55% in size
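150 nM 12hLO, 25 mM Hepes pH 7.0 + 0.01% Triton X-100; cpd preinc 15 min RT; 40 uM arachidonic acid, 30 min RT; Fe-XO 30 min; A573/A405 ratio as read-out.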
HPGD inh = inhibitors of human 15-hydroxyprostaglandin dehydrogenase (HPGD). hit rate 4.3% among 150,000. P15428. Potency, µM, hits mostly inhibitors. purified HPGD, NADH fluorescence kinetic, PGE2 substrate; active means well fitted inhibition curve with a large enough effect, not every such curve was filed as active; inconclusive means small, poorly fitted or top-dose-only effect, or another doubt; inactive means no such curve, though single readings can be large or run the other way
Target sequence (P15428 whole entry, looked up): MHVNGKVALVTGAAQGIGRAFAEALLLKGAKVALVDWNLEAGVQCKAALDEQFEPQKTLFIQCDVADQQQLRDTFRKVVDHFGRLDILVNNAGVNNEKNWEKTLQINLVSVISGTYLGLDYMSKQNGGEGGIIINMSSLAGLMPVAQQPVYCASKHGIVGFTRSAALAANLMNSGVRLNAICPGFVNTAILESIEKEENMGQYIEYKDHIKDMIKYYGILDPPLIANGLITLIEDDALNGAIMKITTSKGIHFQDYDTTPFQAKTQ
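20 nM HPGD preincubated 15 min at room temperature with compound in 50 mM Tris-HCl pH 8, 0.01% Tween 20. Started with 1 mM NAD+ and 30 uM prostaglandin E2; NADH fluorescence (360/450 nm) read 5 times over 30-s intervals, last minus first.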
IMPase inh = IMPase inhibition in cells | inhibition (IP1 accumulation), % at 46.1 µM | P97697 | CHO-M1 cells, IP1 accumulation, HTRF TR-FRET ratio | AID 901 | 120,000 tested, under 10 active; active means well fitted curve in the direction sought with a large enough effect in the signal ratio, not every such curve was filed as active; inconclusive means small, poorly fitted or top-dose-only effect, or a change in a side signal; inactive means no such curve, though single readings can be large or run the other way; the % refers to the signal ratio;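 further: cells stimulated with carbachol in lithium chloride buffer; higher means more IMPase inhibition seen as more IP1 and lower FRET ratio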
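The IP-One HTRF competitive assay in carbachol-stimulated CHO-M1 cells quantifies cellular IP1. Compounds spanned up to 46 uM final, and activity is expressed as AC50 from concentration-response fits of the ratio and donor data.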
IMPase Li inh = IMPase inhibition in cells with lithium potentiation; CHO-M1 cells, IP1 TR-FRET (IP-One), carbachol + lithium; Potency, µM (titrated, usually from 59.4 µM), usual class: inhibitors; hit rate 0.35% among 210,000; AID 1457;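 further: IP1 builds up when IMPase is blocked and the TR-FRET signal falls; nearly all actives have a fitted effect of over 50% in size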
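Readout is a homogeneous TR-FRET IP1 immunoassay (Ex 320, Em 665 and 620), where raised cytosolic IP1 lowers signal. Cells were CHO-M1 treated 30 min at 37C with test compounds plus a little lithium; AC50 values came from Hill-equation fitting.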
PNC inhibitor = perinucleolar compartment assembly inhibition; PC3M PTB-GFP, PNC prevalence imaging, 16 h; stronger effect = lower value; hit rate 3.1% among 140,000; activity change (PNC), negative = inhibition, % at 10 µM;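 active means readout at or below -70, meaning at least 70% loss of cells showing the perinucleolar compartment, a nuclear body marking cancer cells; inconclusive means readout between -30 and a set limit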
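Compounds are pinned in duplicate onto adhered PC3M cells stably expressing GFP-tagged PTB and incubated 16 h at 37 C. Cells are then fixed, nuclei stained with Hoechst, and PNC-positive cells counted.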
Each line names hits and unclear results; the compound was inactive in the other large screens. Unless noted, the call rests on the fitted dose curve; in most records, active means well fitted curve in the direction sought with a large enough effect; inconclusive means small, poorly fitted or top-dose-only effect, or another doubt; inactive means no such curve, though single readings can be large; an effect the other way counts as inactive or inconclusive.

CCc1cccc(CC)c1NC(=O)C1CN(S(=O)(=O)c2ccccc2)CCN1S(=O)(=O)c1ccccc1 (stereo not drawn)	PNC inhibitor -111.0 (no result: HPGD inh, IMPase Li inh)
CC1CCc2sc(NC(=S)NC(=O)c3ccccc3)c(C#N)c2C1 (stereo not drawn)	ALDH1A1 inh 10µM, PNC inhibitor -80 (no result: IMPase inh)
COCCNC(=S)Nc1ccc2[nH]c(=O)[nH]c2c1	ALDH1A1 inh 25.1µM (no result: 12-hLO inh, HPGD inh, IMPase inh, PNC inhibitor)
OC[C@H]1O[C@@H](n2cnc3c(Nc4ccccc4)ncnc32)[C@H](O)[C@H]1O	ALDH1A1 inh inconclusive (no result: 12-hLO inh, IMPase inh, PNC inhibitor)
COc1c(O)ccc(/C=C(\C#N)c2nc3ccccc3[nH]2)c1[N+](=O)[O-]	HPGD inh 28µM, PNC inhibitor inconclusive (no result: IMPase inh)
CCNc1oc(-c2cccc3ccccc23)nc1C#N	ALDH1A1 inh inconclusive, 12-hLO inh inconclusive, IMPase inh inconclusive, IMPase Li inh inconclusive
CC(C)(C)N1C(=O)[C@H]2[C@H]3[C@H](O)[C@H](O)C/C(=N/OCc4ccccc4)[C@@H]3CC[C@@H]2C1=O	none (no result: 12-hLO inh, HPGD inh, IMPase inh, IMPase Li inh, PNC inhibitor)
COc1ccc(CNc2ncncc2-c2ccoc2)c(OC)c1	ALDH1A1 inh inconclusive (no result: 12-hLO inh, HPGD inh, IMPase inh, PNC inhibitor)
N#Cc1c(-c2ccccc2Cl)cc(C2CC2)nc1N	none (no result: HPGD inh, IMPase Li inh)
COC(=O)c1c(NC(NC(=O)C(C)C)C(Cl)(Cl)Cl)sc2c1CCC2 (stereo not drawn)	none (no result: IMPase inh)
COc1ccccc1N1CCN(C(=O)c2cc3sccc3n2C)CC1	none
Cc1n[nH]c(C)c1N1C(=O)c2cccc3cc(Br)cc(c23)C1=O	none
N#C/C(=C/c1ccc(N2CCOCC2)o1)c1nc2ccccc2[nH]1	IMPase inh inconclusive, PNC inhibitor inconclusive
Cc1ccc(NC(=O)Cn2cccc2)cc1Cl	ALDH1A1 inh 11µM, HPGD inh 16µM
CC(C)OCC(O)CSc1ccccn1 (stereo not drawn)	HPGD inh 18µM
CC(C)CC(c1nnnn1Cc1ccccc1)N1CCN(C(=O)c2ccco2)CC1 (stereo not drawn)	ALDH1A1 inh 25µM
COCCn1c(SCCCc2ccccc2)nc2c1c(=O)[nH]c(=O)n2C	ALDH1A1 inh 20µM (no result: HPGD inh, IMPase Li inh)
CCNc1nc(NCC)nc(Oc2ccc(OCC)nn2)n1	PNC inhibitor inconclusive
C=CCn1c(-c2ccccc2)c[nH]c1=S	ALDH1A1 inh inconclusive, HPGD inh inconclusive, PNC inhibitor -117
Cn1c(-c2ccc(Br)cc2)cnc1NCc1cccnc1	ALDH1A1 inh 10µM
Cc1cc2c(c(=O)n1Cc1ccco1)C(c1cccnc1)C(C#N)=C(N)O2 (stereo not drawn)	ALDH1A1 inh 7.51µM, PNC inhibitor inconclusive
COc1ccccc1CN1CC2(CCN(C(=O)c3cc(C(F)(F)F)cc(C(F)(F)F)c3)CC2)C1	none (no result: IMPase inh, PNC inhibitor)
COc1ccc(CC(NC(C)=O)C(=O)NC2CCN(c3c(Cc4ccccc4)c(C)nc4ncnn34)CC2)cc1OC (stereo not drawn)	HPGD inh inconclusive (no result: IMPase inh)
CCOc1cc(CN2CCC(CO)(Cc3cccc(C(F)(F)F)c3)CC2)ccc1OC	none (no result: 12-hLO inh, HPGD inh, IMPase inh, PNC inhibitor)
O=C1c2ccccc2NC(c2ccc(Cl)cc2Cl)N1O (stereo not drawn)	12-hLO inh inconclusive
COc1cc(/C=C2\C(=O)N(CCC#N)N=C2C)c(Br)cc1OC(C)C	HPGD inh 8.9µM
C=CSc1sc(Cl)c(N(CC)CC)c1[N+](=O)[O-]	ALDH1A1 inh 16µM (no result: 12-hLO inh, HPGD inh, IMPase inh, PNC inhibitor)
CCCCOC(=O)Nc1ccc(C)c(Cl)c1	HPGD inh 16µM
CC(C)(C)c1ccc(O)c(O)c1	ALDH1A1 inh 0.891µM, HPGD inh 10µM (no result: IMPase inh, PNC inhibitor)
O=S(=O)(c1ccccc1)N1CCC2(CCCN(c3ccncc3)C2)CC1	none (no result: IMPase inh, PNC inhibitor)
COc1ccc(S(=O)(=O)N(C(C)=O)c2ccc(OC(C)=O)c3ccccc23)cc1[N+](=O)[O-]	ALDH1A1 inh 7.1µM, PNC inhibitor inconclusive (no result: HPGD inh, IMPase Li inh)
O=C1CCC(c2ccccc2)=NN1c1nc2ccccc2s1	none (no result: IMPase inh, PNC inhibitor)
CC1=NCCN1CCNC(=O)Nc1ccc(F)cc1	none (no result: 12-hLO inh, HPGD inh, IMPase inh, IMPase Li inh, PNC inhibitor)
COc1ccc(C(=O)N2CCOCC2)cc1Br	none
Cc1cnc(CNc2cc(-c3cccc(NS(C)(=O)=O)c3)ncn2)cn1	none (no result: 12-hLO inh, HPGD inh, IMPase inh, PNC inhibitor)
CC(=C1C(=O)c2ccccc2C1=O)N1CCN(Cc2ccccc2)CC1	ALDH1A1 inh 10µM, PNC inhibitor inconclusive
COc1ccc(-n2nc3cc(C)c(N)c(Br)c3n2)cc1	ALDH1A1 inh inconclusive, 12-hLO inh 25.1µM, HPGD inh inconclusive, PNC inhibitor inconclusive
O=C(NC1(C(F)(F)F)NC(=O)N(CC2CCCCC2)C1=O)c1ccco1 (stereo not drawn)	none (no result: HPGD inh, IMPase Li inh)
COc1cc2cc(CN(Cc3cccs3)C(=S)Nc3cccc(C)c3)c(=O)[nH]c2cc1OC	ALDH1A1 inh inconclusive, PNC inhibitor -113 (no result: IMPase inh)
COc1nc(C)nc2c1sc1nc3c(cc12)COC(C)(C)C3	ALDH1A1 inh inconclusive, HPGD inh inconclusive
COC(=O)c1sc(NC(=O)COc2c(C)cccc2C)nc1C	none (no result: 12-hLO inh, HPGD inh, IMPase inh, PNC inhibitor)
O=[N+]([O-])c1ccc(N2CCC(=NOCc3ccc(Cl)cc3)CC2)cc1	ALDH1A1 inh 12.6µM
CC(=O)Nc1ccc(NC(=O)C/C(C)=N/NC(N)=S)cc1	ALDH1A1 inh 22µM (no result: 12-hLO inh, HPGD inh, IMPase inh, PNC inhibitor)
CCNc1ncc2nc(-c3ccc(F)cc3)c(=O)n(CCc3ccccc3)c2n1	ALDH1A1 inh inconclusive, IMPase Li inh 5.6µM (no result: 12-hLO inh, HPGD inh, IMPase inh, PNC inhibitor)

Screens deposited in PubChem BioAssay by National Center for Advancing Translational Sciences (NCATS).
